Results published in PubChem BioAssay.
Values without a mark were called inactive. The source made the active and inactive calls.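 How the source made its calls, unless noted: active means binding below the plate cutoff, the plate median minus 3 SD, with a reading above zero; inconclusive means below the plate cutoff but reading exactly zero; inactive means the rest.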

Test system: not listed separately
Assay: yeast V-ATPase proton transport modulators, S. cerevisiae, pHLuorin, HTS validation (AID 504600; in the data active means response above about 15%;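 further: plate controls were DMSO for no effect and reference compound for full effect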)
Settings: S. cerevisiae pHLuorin cytosolic pH, at 10 µM, stronger effect = higher value

Q: With `Fc1ccc(-n2cc(CNCCc3ccccn3)c(-c3ccccc3Cl)n2)cc1` as the compound, how does the response read?
A: Its response is -7.11%.

Q: Which response does the source give for `CO[C@@]1(NC(=O)Cc2cccs2)C(=O)N2C(C(=O)O)=C(COC(N)=O)CS[C@@H]21` here?
A: Its response is -0.45%.

Q: For `N#CCC(N)=C(C#N)C#N`, which response is on record?
A: Its response is 1.3%.

Q: Which response does the source give for `O=C(OCCN1CCOCC1)c1cccs1` here?
A: The response was 0.26%.

Q: Which response does the source give for `CC(=O)c1cc2c(cc1NC(=O)c1ccco1)OCCO2` here?
A: The response was -7.07%.

Q: Which response does the source give for `CC(C)NS(=O)(=O)c1ccc(OCC(=O)Nc2cccc(F)c2)cc1` here?
A: Its response is -2.45%.

Q: With `COc1ccc2[nH]c(CN3CCN(CC(C)C)C(CCO)C3)c(C)c2c1` (stereo not drawn) as the compound, how does the response read?
A: The response was 2.28%.

Q: For `Cc1ccsc1C1NC(=O)c2ccccc2N1` (stereo not drawn), which response is on record?
A: The response was -1.97%.

Q: For `Fc1ccc(NC(=S)Nc2ccccc2Cl)cc1`, which response is on record?
A: The response was 0.15%.

Q: With `CCN1C(=O)C(CC(=O)Nc2ccc(F)cc2)N(Cc2ccco2)C1=S` (stereo not drawn) as the compound, how does the response read?
A: The response was 1.67%.

Q: Which response does the source give for `Cc1ccc2c(c1C)NC(C(=O)O)C1CC=CC21` (stereo not drawn) here?
A: The response was 2.2%.

Q: With `c1cc(-c2ccncc2)ccn1` as the compound, how does the response read?
A: Its response is -5.09%.

Q: With `NS(=O)(=O)c1ccc(CCNC(=O)C2CCCN2C(=O)OCc2ccccc2)cc1` (stereo not drawn) as the compound, how does the response read?
A: Its response is 2.16%.

Q: For `CC(C)CN1CCN(Cc2cccn2-c2ccccn2)CC1CCO` (stereo not drawn), which response is on record?
A: The response was 74.8% (active).

Q: For `CC(C)COCC(CN(Cc1ccccc1)c1ccccc1)N1CCCC1` (stereo not drawn), which response is on record?
A: Its response is 0.91%.

Q: For `CS(=O)(=O)NCc1ccc(C(=O)NCc2ccccc2)cc1`, which response is on record?
A: The response was 4.07%.

Q: With `COc1cc(NC(=S)NN2CCN(C)CC2)cc(OC)c1OC` as the compound, how does the response read?
A: The response was 2.58%.

Q: Which response does the source give for `CC(=O)[C@@H]1[C@@H](C(=O)c2ccc(C)cc2)[C@]2(C(=O)Nc3ccccc32)[C@H]2C=Cc3cc(F)ccc3N12` here?
A: The response was -5.02%.

Q: For `COC(=O)c1ccc(NC(=O)c2ccccc2SC)cc1`, which response is on record?
A: Its response is -1.67%.

Q: For `O=C(Nc1nc2ccccc2s1)c1ccc(F)cc1`, which response is on record?
A: Its response is 4.11%.

Q: Which response does the source give for `CC(=O)N1c2ccccc2C(C)=CC1(C)C` here?
A: The response was -0.45%.

Q: For `CCC(=O)Oc1ccc(C(=O)Nc2ccc([N+](=O)[O-])cc2)cc1`, which response is on record?
A: The response was -4.69%.

Q: With `C[C@]12CC[C@@H]3c4ccc(O)cc4CC[C@H]3[C@@H]1CC[C@@H]2O` as the compound, how does the response read?
A: Its response is 2.25%.

Q: For `C=CCNc1nc2c(c(=O)n(C)c(=O)n2C)n1CC(=C)C`, which response is on record?
A: The response was -4.28%.

Q: Which response does the source give for `COc1ccc(CN2CCCCC2C(=O)Nc2ccc(OC)c(OCC(C)C)c2)cc1OC` (stereo not drawn) here?
A: The response was -0.65%.

Q: With `Cn1cc(C2N3CC4(C)CN2CC(C)(C3)C4=O)c2ccccc21` (stereo not drawn) as the compound, how does the response read?
A: Its response is -6.53%.

Q: With `Cc1ccc2nc(NC3=NC(CC(=O)O)C(=O)N3)nc(C)c2c1` (stereo not drawn) as the compound, how does the response read?
A: The response was 2.1%.

Q: Which response does the source give for `Cc1ccc(C2CC(=O)C(C=NCCN3CCN(CC(=O)Nc4cc(C)cc(C)c4)CC3)=C(O)C2)cc1` (stereo not drawn) here?
A: The response was -0.35%.

Q: Which response does the source give for `NC(N)=NC(=O)Cc1c(Cl)cccc1Cl` here?
A: Its response is -2.92%.

Q: With `O=C(CCSc1ccccc1)N1CCCC1` as the compound, how does the response read?
A: The response was -0.71%.

Q: For `O=C(Nc1ccc(F)c([N+](=O)[O-])c1)c1ccc2c(c1)OCCO2`, which response is on record?
A: The response was 3.69%.

Q: With `Nc1ccc2cn[nH]c2c1` as the compound, how does the response read?
A: Its response is -2.55%.

Q: For `CCN(CC)CC#CCOC(=O)C(O)(c1ccccc1)C1CCCCC1` (stereo not drawn), which response is on record?
A: Its response is -0.18%.

Q: For `CC(C)CN1CCN(Cc2ccc(C#CC(C)(C)O)cc2)CC1CCO` (stereo not drawn), which response is on record?
A: Its response is -6.34%.

Q: With `Cc1ccccc1NC(=O)NCCc1c[nH]c2ccccc12` as the compound, how does the response read?
A: The response was -3.03%.

Q: Which response does the source give for `C#CCN1C(=O)C(O)(c2c(C)[nH]c3ccccc23)c2ccccc21` (stereo not drawn) here?
A: The response was -0.83%.

Q: For `Cc1ccc(S(=O)(=O)N2CCC(C(=O)N[C@@H](C)C(=O)NC3CCS(=O)(=O)C3)CC2)cc1` (stereo partly drawn), which response is on record?
A: The response was 22.5% (active).

Q: For `CCNC(=O)c1c(N)sc2c1CCCCC2`, which response is on record?
A: The response was -1.51%.

Q: Which response does the source give for `COc1ccccc1C(=O)Oc1ccc2c(c1)O/C(=C\c1ccncc1)C2=O` here?
A: Its response is 0.47%.

Test system: anti-desmoglein-3 scFv antibody binding to human DSG3
Assay: inhibitors of anti-DSG3 scFv binding to DSG3, pilot screen, biochemical, validation compound set, bead-based, flow cytometry (AID 588368);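 further: signal is the median channel fluorescence of bead-bound GFP antibody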
Settings: Protein G beads, DSG3-Fc, scFv-GFP binding, at 10 µM, stronger effect = lower value

Q: With `Fc1ccc(-n2cc(CNCCc3ccccn3)c(-c3ccccc3Cl)n2)cc1` as the compound, how does the binding (% of control) read?
A: Its binding (% of control) is 110%.

Q: Which binding (% of control) does the source give for `CO[C@@]1(NC(=O)Cc2cccs2)C(=O)N2C(C(=O)O)=C(COC(N)=O)CS[C@@H]21` here?
A: The binding (% of control) was 93.6%.

Q: With `N#CCC(N)=C(C#N)C#N` as the compound, how does the binding (% of control) read?
A: The binding (% of control) was 101%.

Q: For `O=C(OCCN1CCOCC1)c1cccs1`, which binding (% of control) is on record?
A: Its binding (% of control) is 91.9%.

Q: Which binding (% of control) does the source give for `CC(=O)c1cc2c(cc1NC(=O)c1ccco1)OCCO2` here?
A: The binding (% of control) was 99.5%.

Q: For `CC(C)NS(=O)(=O)c1ccc(OCC(=O)Nc2cccc(F)c2)cc1`, which binding (% of control) is on record?
A: Its binding (% of control) is 98.5%.

Q: Which binding (% of control) does the source give for `COc1ccc2[nH]c(CN3CCN(CC(C)C)C(CCO)C3)c(C)c2c1` (stereo not drawn) here?
A: Its binding (% of control) is 97.4%.

Q: Which binding (% of control) does the source give for `Cc1ccsc1C1NC(=O)c2ccccc2N1` (stereo not drawn) here?
A: Its binding (% of control) is 97.6%.

Q: Which binding (% of control) does the source give for `Fc1ccc(NC(=S)Nc2ccccc2Cl)cc1` here?
A: The binding (% of control) was 102%.

Q: With `CCN1C(=O)C(CC(=O)Nc2ccc(F)cc2)N(Cc2ccco2)C1=S` (stereo not drawn) as the compound, how does the binding (% of control) read?
A: The binding (% of control) was 99.9%.

Q: For `Cc1ccc2c(c1C)NC(C(=O)O)C1CC=CC21` (stereo not drawn), which binding (% of control) is on record?
A: The binding (% of control) was 96.8%.

Q: With `c1cc(-c2ccncc2)ccn1` as the compound, how does the binding (% of control) read?
A: The binding (% of control) was 101%.

Q: For `NS(=O)(=O)c1ccc(CCNC(=O)C2CCCN2C(=O)OCc2ccccc2)cc1` (stereo not drawn), which binding (% of control) is on record?
A: Its binding (% of control) is 104%.

Q: Which binding (% of control) does the source give for `CC(C)CN1CCN(Cc2cccn2-c2ccccn2)CC1CCO` (stereo not drawn) here?
A: Its binding (% of control) is 102%.

Q: Which binding (% of control) does the source give for `CC(C)COCC(CN(Cc1ccccc1)c1ccccc1)N1CCCC1` (stereo not drawn) here?
A: Its binding (% of control) is 113%.

Q: Which binding (% of control) does the source give for `CS(=O)(=O)NCc1ccc(C(=O)NCc2ccccc2)cc1` here?
A: Its binding (% of control) is 98.7%.

Q: Which binding (% of control) does the source give for `COc1cc(NC(=S)NN2CCN(C)CC2)cc(OC)c1OC` here?
A: Its binding (% of control) is 105%.

Q: For `CC(=O)[C@@H]1[C@@H](C(=O)c2ccc(C)cc2)[C@]2(C(=O)Nc3ccccc32)[C@H]2C=Cc3cc(F)ccc3N12`, which binding (% of control) is on record?
A: Its binding (% of control) is 98.9%.

Q: For `COC(=O)c1ccc(NC(=O)c2ccccc2SC)cc1`, which binding (% of control) is on record?
A: The binding (% of control) was 99%.

Q: For `O=C(Nc1nc2ccccc2s1)c1ccc(F)cc1`, which binding (% of control) is on record?
A: Its binding (% of control) is 101%.

Q: With `CC(=O)N1c2ccccc2C(C)=CC1(C)C` as the compound, how does the binding (% of control) read?
A: The binding (% of control) was 109%.

Q: For `CCC(=O)Oc1ccc(C(=O)Nc2ccc([N+](=O)[O-])cc2)cc1`, which binding (% of control) is on record?
A: The binding (% of control) was 100%.

Q: With `C[C@]12CC[C@@H]3c4ccc(O)cc4CC[C@H]3[C@@H]1CC[C@@H]2O` as the compound, how does the binding (% of control) read?
A: Its binding (% of control) is 103%.

Q: For `C=CCNc1nc2c(c(=O)n(C)c(=O)n2C)n1CC(=C)C`, which binding (% of control) is on record?
A: The binding (% of control) was 104%.

Q: Which binding (% of control) does the source give for `COc1ccc(CN2CCCCC2C(=O)Nc2ccc(OC)c(OCC(C)C)c2)cc1OC` (stereo not drawn) here?
A: Its binding (% of control) is 95.9%.

Q: With `Cn1cc(C2N3CC4(C)CN2CC(C)(C3)C4=O)c2ccccc21` (stereo not drawn) as the compound, how does the binding (% of control) read?
A: The binding (% of control) was 95.1%.

Q: For `Cc1ccc2nc(NC3=NC(CC(=O)O)C(=O)N3)nc(C)c2c1` (stereo not drawn), which binding (% of control) is on record?
A: The binding (% of control) was 96.1%.

Q: For `Cc1ccc(C2CC(=O)C(C=NCCN3CCN(CC(=O)Nc4cc(C)cc(C)c4)CC3)=C(O)C2)cc1` (stereo not drawn), which binding (% of control) is on record?
A: The binding (% of control) was 103%.

Q: With `NC(N)=NC(=O)Cc1c(Cl)cccc1Cl` as the compound, how does the binding (% of control) read?
A: Its binding (% of control) is 98.2%.

Q: For `O=C(CCSc1ccccc1)N1CCCC1`, which binding (% of control) is on record?
A: Its binding (% of control) is 91.3%.

Q: Which binding (% of control) does the source give for `O=C(Nc1ccc(F)c([N+](=O)[O-])c1)c1ccc2c(c1)OCCO2` here?
A: Its binding (% of control) is 92.4%.

Q: With `Nc1ccc2cn[nH]c2c1` as the compound, how does the binding (% of control) read?
A: The binding (% of control) was 102%.

Q: With `CCN(CC)CC#CCOC(=O)C(O)(c1ccccc1)C1CCCCC1` (stereo not drawn) as the compound, how does the binding (% of control) read?
A: Its binding (% of control) is 104%.

Q: Which binding (% of control) does the source give for `CC(C)CN1CCN(Cc2ccc(C#CC(C)(C)O)cc2)CC1CCO` (stereo not drawn) here?
A: Its binding (% of control) is 98.3%.

Q: With `Cc1ccccc1NC(=O)NCCc1c[nH]c2ccccc12` as the compound, how does the binding (% of control) read?
A: The binding (% of control) was 101%.

Q: With `C#CCN1C(=O)C(O)(c2c(C)[nH]c3ccccc23)c2ccccc21` (stereo not drawn) as the compound, how does the binding (% of control) read?
A: The binding (% of control) was 100%.

Q: With `Cc1ccc(S(=O)(=O)N2CCC(C(=O)N[C@@H](C)C(=O)NC3CCS(=O)(=O)C3)CC2)cc1` (stereo partly drawn) as the compound, how does the binding (% of control) read?
A: Its binding (% of control) is 103%.

Q: For `CCNC(=O)c1c(N)sc2c1CCCCC2`, which binding (% of control) is on record?
A: Its binding (% of control) is 95.3%.

Q: With `COc1ccccc1C(=O)Oc1ccc2c(c1)O/C(=C\c1ccncc1)C2=O` as the compound, how does the binding (% of control) read?
A: The binding (% of control) was 103%.
